Tg IFNy HTS: T. gondii growth inhibition with IFN-gamma, primary screen, cell-based | activity change, negative = inhibition, % (concentration not given with the values) | hit rate 3.8% among 69,000 | Toxoplasma gondii growth in IFN-gamma-treated host cells; hits give low values; in the data active = activity change below about -70%, passing the limit was not always enough;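 note: host cells are HeLa cells infected with Toxoplasma gondii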
Of the large screens only hits and unclear results are named; the others gave an inactive call; ! = not active in a repeat. Shown is part of a subset that was picked to be rich in hits.

Cn1ccnc1C(=O)N[C@H]1CN(c2ncccn2)[C@H]2CCCO[C@@H]12	none
O=C1CCCN1Cc1nnc2n1CCCN(Cc1ccco1)C2	none
CCCCCCCCc1ccc(CCC(N)(CO)CO)cc1	Tg IFNy HTS -82!
COCCN1Cc2cccc(C(=O)NC(C)Cc3ccccn3)c2C1=O (centres undefined)	none
Cc1cccc(-c2ncc(CN(C)Cc3ccc4nsnc4c3)cn2)c1	none
COc1ccccc1-c1cc2c(=O)n(Cc3nc(-c4ccc(Cl)cc4)oc3C)ccn2n1	none
CC1(C)NC(=O)N(CC(O)CN2C(=O)c3ccccc3C2=O)C1=O (centres undefined)	none
O=C(NCc1cccc(F)c1)c1nc(CS(=O)(=O)c2ccc(Cl)cc2)no1	Tg IFNy HTS -87
Cc1[nH]c(-c2ccccc2)nc1C(=O)N1CCC(O)(CN(C)C)C1 (centres undefined)	none
CC(C)(C)c1nc(CN2CCCCC2c2ccccn2)no1 (centres undefined)	none
CC(C)n1cnc2c1C(C(=O)Cc1ccccn1)N(S(C)(=O)=O)CC2 (centres undefined)	none
COc1ccc2nc(NC(=O)COc3cccc(C)c3)sc2c1	none
CC(=O)C(Sc1nccc(-c2cccnc2)n1)C(C)=O	none
Cc1ccc(N2CCCC2=O)cc1S(=O)(=O)Nc1ccc(N2CCCC2=O)cc1	Tg IFNy HTS -91
CC(C)N1CC23C=CC(O2)C(C(=O)NC2(c4ccc(F)cc4)CCCC2)C3C1=O (centres undefined)	none
Oc1cc(-c2cccc3c2Oc2ccccc2S3)cc2c1OCCNC2	none
O=C(Nc1cccc(Cl)c1)N[C@H]1CC[C@H](CCn2cc(Cc3ccccc3)nn2)O[C@H]1CO	none
COCC#Cc1ccc2c(c1)O[C@@H](CN(C)C(=O)C1CCOCC1)[C@@H](C)CN([C@H](C)CO)S2(=O)=O	none
O=C(CC1=CCNCC1)N1CCC(c2n[nH]c(=O)n2-c2ccccc2)CC1	Tg IFNy HTS -73
CCc1nc(Nc2ccc3c(c2)OCO3)c2nnn(Cc3ccccc3Cl)c2n1	Tg IFNy HTS -99
Cc1noc(C)c1NC(=O)Nc1ccc2c(c1)C(=O)N([C@H](C)CO)C[C@H](C)[C@H](CN(C)S(=O)(=O)c1cccs1)OCCCC[C@H](C)O2	none
O=C(NCc1cc(F)cc(F)c1)c1c(O)c2cccnc2n(-c2ccccc2)c1=O	Tg IFNy HTS -91
c1ccc2c(c1)CCCc1cc(NCCN3CCOCC3)nnc1-2	none
N#CCCn1nc(-c2cccnc2)oc1=O	none
CN(C)CCN(Cc1cccnc1)Cc1cncn1Cc1ccccc1	none
O=c1cc(-c2ccccc2)c2cc(Cl)c(O)cc2o1	none
CCn1cc(S(=O)(=O)NC(Cc2ccsc2)c2cccnc2)c(C)n1 (centres undefined)	none
O=C(CN1CCc2[nH]nc(-c3ccccc3F)c2C1)N1CCCC(c2csnn2)C1 (centres undefined)	none
Nc1nccc(/C=C/c2c(F)cccc2Cl)n1	Tg IFNy HTS -73.9
O=c1cc(CN2CCN(c3cccc(Cl)c3)CC2)c2cc(O)c(-c3ccccc3)cc2o1	none
Cc1ccc(S(=O)(=O)N(C)C[C@H]2Oc3cc(C#CC4CCCC4)ccc3S(=O)(=O)N([C@@H](C)CO)C[C@H]2C)cc1	Tg IFNy HTS -132
COc1ccccc1-c1nc2cnccn2c1NCCC(=O)N1CCCC(C)C1 (centres undefined)	none
CN(C)CCN(Cc1cccs1)S(=O)(=O)c1ccc2[nH]c(=O)ccc2c1	none
NCCc1nc(NCc2cn[nH]c2-c2cccs2)c2ccccc2n1	none
CCCCN(C)C(=O)c1cc(-c2cn(-c3nccs3)c(C)n2)n2ccccc12	none
CCN(CC)c1ncnc2c1cnn2CC(=O)NCc1ccc(F)cc1F	Tg IFNy HTS -104
O=C(/C=C/c1ccc(Cl)cc1)NCCc1ccccc1	none
O=C(NCc1cc(F)cc(F)c1)c1c(O)c2cccnc2n(-c2cccc(F)c2)c1=O	none
Cc1cc(C)cc(C2(CNC(=O)c3cc(CC(C)C)[nH]c(=O)n3)CCOCC2)c1	none
COC(=O)c1cccc(-c2cccc(C(F)(F)F)n2)c1	none
C=CCO[C@H]1CN(S(=O)(=O)c2cccnc2)[C@H]2CCCO[C@@H]12	none
CN1CCN(CC#N)C(=O)C12CCN(S(=O)(=O)C1CC1)CC2	none
Cc1ccc2[nH]c(CN3CC=CCC3)nc2c1C	none
COc1ccccc1-c1cc(NC(=O)c2nnn(-c3ccc(Cl)cc3)c2C)n(C)n1	Tg IFNy HTS -78.0
CN1CCC(Cc2noc(-c3cccc4c3OCC4)n2)CC1	none
Cc1oc(-c2cccc(Cl)c2)nc1CN1CCCC(C(=O)NC2CCCCCC2)C1 (centres undefined)	none
Cc1ccc(NC(=O)Cn2ncc3c(N4CCN(c5ccccn5)CC4)ncnc32)c(C)c1	none
COc1ccc(C2c3c(n[nH]c3C)CC(C)(O)C2C(C)=O)cc1OC (centres undefined)	none
Cc1c(CN(C)c2ccc(-c3nccn3C)nn2)[nH]c2ccccc12	Tg IFNy HTS -96
c1ccc2oc(NCC3CNCCOC3)nc2c1 (centres undefined)	none
O=C(c1ccoc1)N1CCC2(CCC2NS(=O)(=O)c2ccccc2)CC1 (centres undefined)	none
CCC(=O)N1CCC2(CC1)CC(CC(=O)Nc1cccnc1)c1ccccc1O2 (centres undefined)	none
CC(C)N(Cc1ccccc1)S(=O)(=O)c1cccs1	none
CCOc1cccc(CN2CCN(c3ncnc4c(C)csc34)CC2)c1O	none
CC[C@@]1(O)C(=O)OCc2c1cc1n(c2=O)Cc2cc3cc(O)ccc3nc2-1	Tg IFNy HTS -90
CCCS(=O)(=O)N1CCC2C(C[C@@H](Cn3cncn3)N2C)C1 (some centres undefined)	none
CN(C)CCNC(=O)c1ccc2nnc3ncn(Cc4ccccc4)c3c2c1	none
COc1ccccc1-c1nc(C)c(-c2ccc(SCc3c(F)cccc3Cl)nn2)s1	none
Cc1cc(C)cc(C(=O)Nc2ccc(-c3nc(Cn4cccn4)c(C)o3)cc2)c1	none
COc1ccccc1C(=O)N1CCc2c([nH]c3ccccc23)C1c1ccc(Cl)cc1 (centres undefined)	none
COc1ccc(C(=O)N2CCC3(CC2)Nc2ccc(Cl)cc2-n2cccc23)cc1OC	none
Cc1ccc(NC(=O)c2c(O)c3cccnc3n(-c3cccc(F)c3)c2=O)cc1	none
CN(C)C(=O)CNC1CC2(CCN(c3ccccc3)CC2)c2ccccc21 (centres undefined)	none
CN(C)c1cc(NC(=O)CNC(C)(C)C)c(O)c2c1C[C@H]1C[C@H]3[C@H](N(C)C)C(=O)C(C(N)=O)C(=O)[C@@]3(O)C(=O)C1C2=O (some centres undefined)	none
Fc1ccc(CN(Cc2ccncc2)Cc2cccc3c2OCO3)cc1	Tg IFNy HTS -82.1
O=C(O)c1nccnc1C(=O)NCc1csc2ccc(Cl)cc12	none
COc1ccc(C#Cc2cccc(-c3nc(C(=O)N4CCN(Cc5ccccc5)CC4)cc4c3[C@@H](CCO)N(S(=O)C(C)(C)C)C4)c2)cc1OC (some centres undefined)	none

High-throughput results (PubChem)
